Assay results taken from PubChem BioAssay (Tox21).
Inconclusive results are not listed. Active and inactive are the calls of the source. Calls follow the shape of the dose curve; as a rule, active = well fitted activation curve with a large enough effect in the signal ratio in the repeat runs, with a control signal flat (not every such curve was filed as active); inconclusive = weak or mixed curves, or effect the other way; inactive = no such curve, though single readings can be large or run the other way; the % refers to the signal ratio.

Target: Androgen receptor (Homo sapiens) (UniProt P10275)
Sequence (P10275 whole entry, looked up): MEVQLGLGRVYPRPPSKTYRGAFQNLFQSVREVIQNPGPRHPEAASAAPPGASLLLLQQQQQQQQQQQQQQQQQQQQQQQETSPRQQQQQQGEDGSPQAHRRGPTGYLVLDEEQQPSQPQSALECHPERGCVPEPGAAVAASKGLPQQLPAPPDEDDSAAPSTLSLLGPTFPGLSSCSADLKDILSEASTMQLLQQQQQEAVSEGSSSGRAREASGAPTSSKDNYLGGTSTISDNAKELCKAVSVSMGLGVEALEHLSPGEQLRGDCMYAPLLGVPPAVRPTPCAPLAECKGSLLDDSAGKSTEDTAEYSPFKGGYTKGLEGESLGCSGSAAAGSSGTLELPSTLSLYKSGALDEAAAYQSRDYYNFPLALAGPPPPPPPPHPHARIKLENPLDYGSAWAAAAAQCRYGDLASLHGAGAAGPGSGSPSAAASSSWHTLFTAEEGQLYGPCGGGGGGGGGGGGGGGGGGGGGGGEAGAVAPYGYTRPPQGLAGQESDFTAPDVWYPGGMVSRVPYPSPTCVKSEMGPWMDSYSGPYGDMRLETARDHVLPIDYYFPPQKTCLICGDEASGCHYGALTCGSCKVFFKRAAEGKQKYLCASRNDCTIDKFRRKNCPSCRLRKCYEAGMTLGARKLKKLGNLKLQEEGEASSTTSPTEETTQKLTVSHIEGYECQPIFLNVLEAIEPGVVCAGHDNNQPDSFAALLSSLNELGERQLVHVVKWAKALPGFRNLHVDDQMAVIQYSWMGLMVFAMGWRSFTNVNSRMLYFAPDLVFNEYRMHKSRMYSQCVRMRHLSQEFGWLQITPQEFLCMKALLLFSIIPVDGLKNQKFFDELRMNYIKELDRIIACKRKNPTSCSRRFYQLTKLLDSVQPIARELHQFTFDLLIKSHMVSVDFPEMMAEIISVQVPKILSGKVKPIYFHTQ
Experiment: qHTS assay to identify small molecule agonists of the androgen receptor (AR) signaling pathway (AID 743036)
Conditions: HEK293 AR-UAS-bla GripTite, beta-lactamase FRET ratio, 16 h; series mostly up to 62.4 µM
Excerpt: U.S. Tox21 Program National Center for Advancing Translational Sciences [NCATS] NIH Chemical Genomics Center [NCGC] U.S. Environmental Protection Agency [EPA] National Institutes of Environmental Health Sciences [NIEHS] National Toxicology Program [NTP] U.S. Food and Drug Administration [FDA] Tox21 Assay Overview: Androgen receptor (AR), a nuclear hormone receptor, plays a critical role in AR-dependent prostate cancer and other androgen related diseases. Endocrine disrupting chemicals (EDCs) and their interactions with steroid hormone receptors like AR may cause disruption of normal endocrine function as well as interfere with metabolic homeostasis, reproduction, developmental and behavioral functions. To identify the compounds that activate AR signaling, GeneBLAzer AR-UAS-bla-GripTite cell line (Invitrogen, Carlsbad, CA, USA) containing a beta-lactamase reporter gene under the control of an Upstream Activator Sequence (UAS) stably integrated into HEK293 cells was used to screen the Tox21 10K compound library.
Tox21 Assay Protocol Summary: AR-bla cells were dispensed at 2,000 cells/6 uL/well of assay medium into black wall/clear-bottom 1536-well plates using a Multidrop Combi (ThermoFisher Scientific, Waltham, MA) dispenser. After the assay plates were incubated at 37C and 5% CO2 for 4 h, 23 nL of compounds dissolved in DMSO, positive controls or DMSO only was transferred to the assay plate by a Pintool station (Kalypsys, San Diego, CA). The plates were incubated at 37C and 5% CO2 for 16 h. Then 1 uL of LiveBLAzerTM B/G FRET substrate was added using a Bioraptr Flying Reagent Dispenser (FRD) workstation (Beckman Coulter, Indianapolis, IN, USA). The plates were incubated at room temperature for 2 h, and fluorescence intensity was measured by an Envision plate reader (PerkinElmer, Shelton, CT).

Structure (SMILES)	outcome
COC(=O)C1=C(C)NC(C)=C(C(=O)OC(C)C)C1c1cccc2nonc12 (configuration not stated)	inactive
COC(=O)Nc1ccc(Cl)c(Cl)c1	inactive
CCCCOCCOC(=O)COc1cc(Cl)c(Cl)cc1Cl	inactive
O=C(O)CCSCCC(=O)O	inactive
Cc1ccc(-c2ncc(Cl)cc2-c2ccc(S(C)(=O)=O)cc2)cn1	inactive
CCOC(=O)COc1cc(-n2ncc(C(F)(F)F)c(C)c2=O)c(F)cc1Cl	inactive
CC(C)C1CCC(O)CC1 (configuration not stated)	inactive
CCN(Cc1ccccc1)c1ccccc1	inactive
CO[C@@]1(NC(=O)CSC[C@@H](N)C(=O)O)C(=O)N2C(C(=O)O)=C(CSc3nnnn3C)CS[C@@H]21	inactive
C=C[Si](OC(C)=O)(OC(C)=O)OC(C)=O	inactive
O=S(=O)(O)c1cc(O)c(O)c(S(=O)(=O)O)c1	inactive
CC(C)(C)c1ccc(-c2ccc(C(C)(C)C)cc2)cc1	inactive
Cc1nc2ccc(CN(C)c3ccc(C(=O)N[C@@H](CCC(=O)O)C(=O)O)s3)cc2c(=O)[nH]1	inactive
CC(=O)N[C@H]1[C@H]([C@H](O)[C@H](O)CO)OC(C(=O)O)=C[C@@H]1N=C(N)N	inactive
NS(=O)(=O)Cc1noc2ccccc12	inactive
CCCOC(=O)CC	inactive
Cc1ccc(C(=O)c2ccccc2)cc1	inactive
CC1(C)OC[C@@H](COC(=O)CCc2ccc(OC[C@@H](O)CNCCNC(=O)N3CCOCC3)cc2)O1	inactive
COCCOC[C@H](CC1(C(=O)NC2CCC(C(=O)O)CC2)CCCC1)C(=O)Oc1ccc2c(c1)CCC2 (some centres not stated)	inactive
CCCCCCCC1CCCC1=O (configuration not stated)	inactive
CNC(=O)Nc1ccc(Cl)c(Cl)c1	inactive
CC1=NN(c2cccc(S(=O)(=O)O)c2)C(=O)C1	inactive
